# BRCT inh green: qHTS Assay for Inhibitors of BRCT-Phosphoprotein Interaction (Green Fluorophore); Breast cancer type 1 susceptibility protein (Homo sapiens), P38398; BRCA1 BRCT-phosphopeptide binding, green fluorescence polarization; Potency, µM (titrated, usually from 76.9 µM), inactives show at the highest dose activity change, negative = inhibition, usual class: inhibitors; 75,000 tested, 0.05% active; AID 875, 2007;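 also: potency is read from the fitted curve at half-maximal effect; plate controls were peptide without protein for full effect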
#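 Fluorescence polarization: His-tagged BRCT (~35 kDa BRCA1 C-terminus, 250 nM) bound to 100 nM fluorescein-labeled phosphorylated 10-aa BACH1 peptide, pH 7.3 phosphate buffer with DTT and Tween 20. Compounds incubated 12 min at room temperature; inhibition read as lowered polarization.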
# BRCT inh red: qHTS Assay for Inhibitors of BRCT-Phosphoprotein Interaction (Red Fluorophore). Breast cancer type 1 susceptibility protein (Homo sapiens), P38398. Potency, µM (doses to about 76.9 µM), without a hit: top-dose activity change, negative = inhibition, most hits filed as inhibitors. BRCT-phosphopeptide binding, red fluorescence polarization. 75,000 tested, 0.03% active. AID 892, 2007; also: % is scaled to controls: 0 for no effect and ±100 for the full control effect
#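 Rhodamine-labelled pBACH1 10-mer (100 nM) bound to BRCT domain (100 nM) at pH 7.3; compounds incubated 12 min room temperature, polarization read. Free peptide defines full inhibition; unlabelled decapeptide titrated as control.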
# TsaE inh: qHTS Assay for Inhibitors of YjeE; tRNA threonylcarbamoyladenosine biosynthesis protein TsaE (Escherichia coli (strain …; purified YjeE enzyme, qHTS inhibition assay; Potency, µM; 71,000 tested, 0.05% active; AID 605, 2007
#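 Fluorescence polarization of a BODIPY Texas Red–ADP probe (2 uM) bound to purified YjeE (10 uM) was read after 15 min room-temperature incubation with compounds. Loss of polarization marks inhibitors; ADP serves as titrated control.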
# Tau filament bind: qHTS Assay for Tau Filament Binding | recombinant tau filaments, thioflavin S fluorescence, 15 h; filaments grown with octadecylsulfate alongside compound | Potency, µM (highest dose often 57.1 µM), for the others: top-dose activity change, negative = inhibition | 71,000 tested, 2% active | Microtubule-associated protein tau (Homo sapiens), P10636;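 also: potency is read from the fitted curve at half-maximal effect; % is scaled to controls: 0 for no effect and ±100 for the full control effect; actives lower thioflavin S fluorescence by blocking filaments or displacing dye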
# Target sequence (P10636 whole entry, looked up): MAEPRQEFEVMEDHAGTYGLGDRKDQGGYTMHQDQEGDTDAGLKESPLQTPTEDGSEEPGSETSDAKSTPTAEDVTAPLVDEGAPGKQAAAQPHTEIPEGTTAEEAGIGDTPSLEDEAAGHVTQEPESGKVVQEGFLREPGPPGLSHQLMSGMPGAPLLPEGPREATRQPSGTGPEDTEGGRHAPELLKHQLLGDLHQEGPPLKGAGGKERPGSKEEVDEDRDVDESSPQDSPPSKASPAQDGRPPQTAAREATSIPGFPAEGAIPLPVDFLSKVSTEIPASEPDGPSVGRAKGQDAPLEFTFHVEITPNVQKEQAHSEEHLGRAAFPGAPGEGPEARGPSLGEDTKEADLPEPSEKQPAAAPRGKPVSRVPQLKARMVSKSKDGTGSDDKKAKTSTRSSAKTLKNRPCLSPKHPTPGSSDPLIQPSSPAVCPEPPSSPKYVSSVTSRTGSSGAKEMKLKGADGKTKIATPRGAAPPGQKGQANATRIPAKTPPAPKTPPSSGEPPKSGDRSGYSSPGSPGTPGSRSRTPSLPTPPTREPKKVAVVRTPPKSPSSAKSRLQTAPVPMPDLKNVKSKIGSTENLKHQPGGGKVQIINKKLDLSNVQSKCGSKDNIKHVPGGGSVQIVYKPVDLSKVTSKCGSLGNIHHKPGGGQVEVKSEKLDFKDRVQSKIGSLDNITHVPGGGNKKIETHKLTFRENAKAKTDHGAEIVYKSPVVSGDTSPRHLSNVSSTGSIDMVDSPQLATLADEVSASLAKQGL
#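 ThS-based fibril read: tau 1 uM final, inducer ODS 30 uM final, 37 C for 15 h, ex 450/em 510 nm.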
# ALOX15 inhib: qHTS Assay for Inhibitors of 15-hLO (15-human lipoxygenase); 74,000 tested, 1.4% active; AID 887, 2007; Potency, µM (top dose mostly 57.1 µM), inactives show at the top dose activity change, negative = inhibition, hits mostly inhibitors; Polyunsaturated fatty acid lipoxygenase ALOX15 (Homo sapiens), P16050; purified 15hLO-1, xylenol orange hydroperoxide absorbance; also: potency is read from the fitted curve at half-maximal effect; % is scaled to controls: 0 for no effect and ±100 for the full control effect; nearly all actives have a fitted effect of over 55% in size
#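 Quantitative HTS in 25 mM Hepes pH 7.5 containing 0.01% Triton X-100: human 15hLO-1 at 40 nM, arachidonic acid at 50 uM, 6 min turnover. Product quantified via ferrous oxidation/xylenol orange, 573:405 nm absorbance ratio.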
# DNA Pol III inh: qHTS Assay for Inhibitors of DNA Polymerase III Holoenzyme System; reconstituted DNA polymerase III holoenzyme replication, biochemical; Potency, µM (titrated, usually from 57.1 µM), for inactives: at the top dose activity change, negative = inhibition; 71,000 tested, 0.25% active; AID 603, 2007; also: potency is read from the fitted curve at half-maximal effect; % is scaled to controls: 0 for no effect and ±100 for the full control effect
#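 Reconstituted *E. coli* holoenzyme (0.35 nM Pol III, 1 nM beta, 154 nM SSB, 2 nM primase) was preincubated with compound for 15 min at RT. Synthesis on 1.4 nM ssM13Gori ran 35 min, then was stopped with PicoGreen/EDTA and read as dsDNA fluorescence.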
# * hit, by the source's call; i = inactive; ? = inconclusive; . = not tested or not shown; [ ] = another dose, or the depositor's remark. A selection: hits, their analogues and other compounds. The true share with any hit is near 3.3%. Calls follow the shape of the dose curve; as a rule, active = well fitted curve in the direction sought with a large enough effect; inconclusive = small, poorly fitted or top-dose-only effect, or another doubt; inactive = no such curve, though single readings can be large; an effect the other way counts as inactive or inconclusive.
SMILES,BRCT inh green,BRCT inh red,TsaE inh,Tau filament bind,ALOX15 inhib,DNA Pol III inh
O=C(COC(=O)c1cc(-c2ccco2)nc2ccccc12)NCc1ccc2c(c1)OCO2,3.2%,0.4%,i,12.6µM*,?,-11.4%
COc1ccccc1CNc1ccnc(-c2ccc3c(c2)OCO3)n1,2.8%,-0.1%,i,2.0%,12.6µM*,-0.5%
COC(=O)NC(/C(C(=O)OC)=C(\C)NCc1ccccc1)c1cccc(F)c1 (stereo unspecified),-1.7%[15.4 µM],1.6%[15.4 µM],.,.,?,.
COCCNc1ccnc(-c2ccccc2C)n1,-1.4%,0.3%,i,-11.7%,12.6µM*,-8.9%
O=c1ccc2c(o1)/C(=C/C=C(Cl)Cl)CCC2,-2.2%,-0.2%,i,2µM*,?,-5.1%[11.4 µM]
CCOC(=O)N1CCC(NC(=O)C(NC(=O)C2CCCCC2)C(C)C)CC1 (stereo unspecified),-2.5%,-0.6%,i,3.9%,9.4%,-2.6%
COc1ccc(-c2ncc3ccccn23)cc1,1.6%,-0.5%,i,20µM*,-5.3%,0.3%
COc1cc(CNCCO)ccc1OCC(=O)Nc1ccc(Br)cc1,-4.7%,0.5%,i,-2.5%,-13.0%,-3.7%
COC(=O)c1ccc(C2c3c(oc4cc(C)c(C)cc4c3=O)C(=O)N2CCCN(C)C)cc1 (stereo unspecified),-2.9%,2.7%,i,10µM*,2.2%,1.2%
CSCC[C@@H](C(=O)O)N1Cc2ccccc2C1=O,-2.3%,1.1%,i,-1.6%,?,-4.7%
CCn1c(CSc2nnc(-c3cccnc3)n2-c2ccccc2C)nc2cc(C(=O)O)ccc21,-0.3%,25.1µM*,79.4µM*,-7.7%,-20.8%,-1.5%
c1csc(-c2ncc3ccccn23)c1,-1.2%,-0.2%,i,25.7%,-12.0%,-7.8%
CC(C)(C)OC(=O)C1=NOC2(C=CC(=O)C=C2)C1,-0.2%[15.4 µM],0.7%[15.4 µM],.,.,-11.5%[11.4 µM],.
C(=C\c1ccccc1)/C=N/n1cnnc1,-2.3%,-0.2%,i,-2.6%,2.9%,7.3%
CC(C)=NOCc1ccc(-c2cn([C@@H]3COC[C@@H]3O)nn2)cc1,1.2%[15.4 µM],0.7%[15.4 µM],.,.,1.6%[11.4 µM],.
Cc1occc1-c1nnc(SCc2cc(=O)n3cc(Br)ccc3n2)n1C,0.3%,-1.3%,i,65.6%,?,-11.3%
COC(=O)CC1=COC(O)C2C(CO)=CC[C@@H]12 (stereo partly specified),-1.0%[15.4 µM],0.3%[15.4 µM],.,.,11.1%[11.4 µM],.
CN(C)CC(=O)c1ccc(-c2ccccc2)cc1,1.9%,0.3%,i,25.1µM*,-25.9%,-1.0%
N#Cc1cc2c(nc1SCc1ccccc1)CCCC2=O,2.1%,0.3%,i,-0.7%,-14.6%,-0.1%
O=C1CCC[C@@H](C(C(=O)OCc2ccccc2)C(=O)OCc2ccccc2)C1,0.0%[15.4 µM],0.9%[15.4 µM],.,.,-0.7%[11.4 µM],.

# Source: PubChem BioAssay (National Center for Advancing Translational Sciences (NCATS))
